For 8 compounds, growth results are on record in PubChem BioAssay (NCI).

The panel holds about 83,000 compounds, 20% with a hit somewhere; the sample as a whole holds those more often.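 Method: cells in 96-well plates; compound added at one concentration; 48 h incubation; percent growth measured; values under 10 scored active.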 A number with no mark means an inactive call. Active and inactive are the calls of the source.

What all share (assay): NCI-60 one-dose screen, 48 h (100 = growth as untreated, 0 = no growth, -100 = all killed)
Holding throughout (conditions): 10 µM unless noted

The subject of assay [1] is NCI-H23 lung.
Assay [2] concerns NCI-H322M lung.
For assay [3], the system named is HOP-62 NSCLC.
Assay [4] concerns NCI-H460 lung.
Assay [5] has as its system HOP-92 NSCLC.
The test system of assay [6] is NCI-H522 lung.
The subject of assay [7] is A549/ATCC NSCLC.
Assay [8] concerns 786-0 renal.
Assay [9] has as its system COLO 205 colon.
Assay [10] deals with DU-145 prostate.
The test system of assay [11] is K-562 leukemia.
The subject of assay [12] is MALME-3M melanoma.
Assay [13] relates to MDA-MB-231 breast.
Assay [14] deals with RXF 393 renal.
Assay [15] concerns SF-268 CNS.
The subject of assay [16] is SF-295 CNS.
Assay [17] has as its system SF-539 CNS.
In assay [18] the test system is UACC-257 melanoma.
The subject of assay [19] is M14 melanoma.
Assay [20] relates to HCT-15 colon.

Regarding `O=C(Nc1ccc(I)cc1F)c1cc(F)ccc1O`, the growth was -2.66% (active) in assay [1]; 4.87% (active) in assay [2]; -16.6% (active) in assay [3]; 1.95% (active) in [4]; -9.55% (active) in [5]; -15.8% (active) in assay [6]. In addition, the growth in [7] was 6.45% (active); in assay [8], -0.577% (active); in assay [9] it was 25.1%; in assay [10] it was 15.1%; in assay [11], 6.93% (active); in [12], -31.4% (active). In addition, the growth is -23.7% (active) in assay [13]; -2.46% (active) in assay [14]; 8.56% (active) in assay [15]; -68.5% (active) in assay [16]; 1.28% (active) in assay [17]; -17.3% (active) in [18]. Further, the growth in assay [19] is -14.5% (active); in [20] it was 0.237% (active).

As for `CCN1C(=O)N(CC)C2Nn3c(s/c(=C4\C(=O)N(C(C)C)c5ccccc54)c3=O)=NC21` (stereo not given), the growth in assay [1] is 36.6%; in [2], 61.3%; in assay [3] it was 51.8%; in assay [4], 21.3%; in assay [5] it was 13.9%; in assay [6], 27.2%. The growth in assay [7] is 30.4%; in assay [8] it was 49.1%; in [9], 7.65% (active); in assay [10] it was 38%; in [11], 13.8%; in [12], 71.4%. Moreover, the growth in assay [13] is 24%; in assay [14] it was 44.5%; in assay [15], 51.8%; in assay [16], 19%; in [17], 11.5%; in assay [18], 28.9%. Also, the growth in assay [19] is 21.9%; in [20], 22.3%.

For the compound `CC(C)CCNCC(O)Cn1c2ccccc2c2ccccc21` (stereo not given), the growth in assay [1] was 25.4%; in assay [2] it was 30.7%; in [3] it was 18.1%; in assay [4], 1.52% (active); in [5], -13.7% (active); in [6], 20.3%. For the same compound, the growth in assay [7] was 11.9%; in assay [8], 25.2%; in assay [9] it was 2.79% (active); in assay [10], 9.71% (active); in [11] it was 1.84% (active); in assay [12], -12.3% (active). The growth in assay [13] was 41.6%; in assay [14], 8.43% (active); in assay [15] it was 30.7%; in [16], -40% (active); in assay [17], 16.1%; in assay [18], 1.45% (active). Besides, the results for the growth in assay [19] and in [20] were 11.8% and 14.9%, respectively.

On to `O=C(Nc1ccc(F)c(Cl)c1)Nc1ccc(Cl)c(Cl)c1`, for which the growth was 86.1% in [1]; 102% in assay [2]; 74.2% in assay [3]; 76.9% in assay [4]; 65.1% in [5]; 66.4% in [6]. Moreover, the growth in assay [7] was 71.8%; in assay [8], 87.2%; in [9], 89%; in assay [10] it was 88.4%; in assay [11], 15.4%; in [12], 57.5%. Moreover, the growth in [13] is 76%; in assay [14], 72.8%; in assay [15] it was 88.1%; in assay [16] it was 36.6%; in assay [17], 80.3%; in assay [18], 84.1%. In addition, the growth in assay [19] is 53.6%; in assay [20] it was 53.1%.

On to `COc1ccc(/C=C2\CCC/C(=C\c3ccc(OC)c(OC)c3)C2=O)cc1OC`, for which the growth is 21.6% in [1]; 45.4% in assay [2]; 28.5% in assay [3]; -46.5% (active) in assay [4]; 106% in [5]; -14% (active) in [6]. In addition, the growth in assay [7] is 13.8%; in assay [8], 0.0865% (active); in [9] it was 22.6%; in assay [10] it was -33.9% (active); in assay [11] it was 10.6%; in [12] it was 42.3%. Besides, the growth was 15% in [13]; -32.5% (active) in assay [14]; 30.5% in [15]; 1.26% (active) in assay [16]; 13.1% in assay [17]; 14% in [18]. The growth is -2.63% (active) in assay [19] and -8.77% (active) in assay [20].

As for `COc1ccc(-c2nsc3c2NC(=O)CC3c2cccc(OC)c2)cc1` (stereo not given), the growth in assay [1] was 43.3%; in assay [2], 57%; in assay [3] it was 39.1%; in assay [4], 17.6%; in assay [5] it was 49.9%; in assay [6], 25.5%. Also, the growth in assay [7] was 37.1%; in [8] it was 49.6%; in assay [9], -11.7% (active); in assay [10], 13.7%; in [11] it was 18.9%; in assay [12], 41.5%. In addition, the growth in assay [13] is 73.3%; in assay [14], 16.8%; in [15], 62.3%; in assay [16], 15.5%; in [17] it was 13%; in assay [18] it was 74.7%. Moreover, the growth in assay [19] was 28.6%; in assay [20] it was 26.4%.

Turning to `O=C(Nc1ccc(Cl)cc1F)c1cc(F)ccc1O`, the growth in [1] was 1.46% (active); in [2] it was 8.54% (active); in assay [3] it was -0.133% (active); in [4], 4.1% (active); in [5] it was -7.2% (active); in assay [6], -25.1% (active). Also, the growth was 7.57% (active) in assay [7]; 3.03% (active) in assay [8]; -1.76% (active) in assay [9]; 16.3% in [10]; 5.39% (active) in assay [11]; -21.5% (active) in assay [12]. In addition, the growth in assay [13] is -18.1% (active); in assay [14], 9.69% (active); in assay [15], 13.4%; in assay [16], -56.2% (active); in assay [17], 4.32% (active); in assay [18], -17.3% (active). Moreover, the growth in [19] was 2.92% (active); in assay [20], 3.11% (active).

Turning to `O=c1oc2ccc(F)cc2c(=O)n1-c1ccc(F)cc1F`, the growth was 11.4% in [1]; 36.7% in assay [2]; 30.5% in assay [3]; 14.7% in [4]; -29% (active) in assay [5]; -8.1% (active) in assay [6]. Besides, the growth in [7] is 15.2%; in assay [8], 73.1%; in assay [9], 93.9%; in assay [10] it was 28.3%; in assay [11] it was 15.7%; in assay [12], -6.02% (active). In addition, the growth was 51.1% in [13]; 33.5% in [14]; 15% in [15]; 37.9% in [16]; 18.5% in [17]; 17.5% in assay [18]. Moreover, the growth was 29% in [19] and 23.3% in [20].
